HP1b chromo inh: HTS for Inhibitors of HP1-beta Chromodomain Interactions with Methylated Histone Tails. Chromobox protein homolog 1 (Homo sapiens), P83916. Potency, µM (highest dose often 114 µM), for inactives: at the highest dose activity change, negative = inhibition, most hits filed as inhibitors. hit rate 0.56% among 390,000. AID 540317, 2011. AlphaScreen HP1-beta / biotin-H3K9me3 peptide binding; further: nearly all actives have a fitted effect of over 70% in size
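HP1-beta protein (50 nM final) preincubated 30 min at room temperature with biotinylated H3(1-18)K9me3 peptide (50 nM) in PBS pH 7.4, 0.01% Tween-20, then compound added for 30 min. AlphaScreen streptavidin donor/nickel chelate acceptor beads (10 ug/mL final), 30 min dark, luminescence read.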
BAZ2B block: qHTS Assay for Inhibitors of BAZ2B; Bromodomain adjacent to zinc finger domain protein 2B (Homo sapiens), Q9UIF8; AlphaScreen BAZ2B-H3K14Ac peptide displacement; Potency, µM (doses to about 114 µM), without a hit: top-dose activity change, negative = inhibition, most hits filed as inhibitors; hit rate 4.4% among 360,000; further: on the % scale 0 is the no-effect control and ±100 the full control effect; nearly all actives have a fitted effect of over 60% in size
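BAZ2B 50 nM plus b-H3(5-23)K14Ac 50 nM, PBS pH 7.4/0.01% Tween-20, 30 min RT; compound added (max 110 uM), 30 min RT; streptavidin donor/Ni-chelate acceptor beads 10 ug/mL final, 20 min dark; AlphaScreen read.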
JMJD2A Tudor inh: qHTS Assay for Inhibitors of JMJD2A-Tudor Domain. AlphaScreen JMJD2A-Tudor / H3K4me3 peptide binding. Lysine-specific demethylase 4A (Homo sapiens), O75164. AID 504339, 2011. hit rate 4.4% among 390,000. Potency, µM (doses to about 114 µM), inactives show at the top dose activity change, negative = inhibition, hits mostly inhibitors; further: on the % scale 0 is the no-effect control and ±100 the full control effect; nearly all actives have a fitted effect of over 50% in size
Target sequence (O75164 whole entry, looked up, the tested form may be a part): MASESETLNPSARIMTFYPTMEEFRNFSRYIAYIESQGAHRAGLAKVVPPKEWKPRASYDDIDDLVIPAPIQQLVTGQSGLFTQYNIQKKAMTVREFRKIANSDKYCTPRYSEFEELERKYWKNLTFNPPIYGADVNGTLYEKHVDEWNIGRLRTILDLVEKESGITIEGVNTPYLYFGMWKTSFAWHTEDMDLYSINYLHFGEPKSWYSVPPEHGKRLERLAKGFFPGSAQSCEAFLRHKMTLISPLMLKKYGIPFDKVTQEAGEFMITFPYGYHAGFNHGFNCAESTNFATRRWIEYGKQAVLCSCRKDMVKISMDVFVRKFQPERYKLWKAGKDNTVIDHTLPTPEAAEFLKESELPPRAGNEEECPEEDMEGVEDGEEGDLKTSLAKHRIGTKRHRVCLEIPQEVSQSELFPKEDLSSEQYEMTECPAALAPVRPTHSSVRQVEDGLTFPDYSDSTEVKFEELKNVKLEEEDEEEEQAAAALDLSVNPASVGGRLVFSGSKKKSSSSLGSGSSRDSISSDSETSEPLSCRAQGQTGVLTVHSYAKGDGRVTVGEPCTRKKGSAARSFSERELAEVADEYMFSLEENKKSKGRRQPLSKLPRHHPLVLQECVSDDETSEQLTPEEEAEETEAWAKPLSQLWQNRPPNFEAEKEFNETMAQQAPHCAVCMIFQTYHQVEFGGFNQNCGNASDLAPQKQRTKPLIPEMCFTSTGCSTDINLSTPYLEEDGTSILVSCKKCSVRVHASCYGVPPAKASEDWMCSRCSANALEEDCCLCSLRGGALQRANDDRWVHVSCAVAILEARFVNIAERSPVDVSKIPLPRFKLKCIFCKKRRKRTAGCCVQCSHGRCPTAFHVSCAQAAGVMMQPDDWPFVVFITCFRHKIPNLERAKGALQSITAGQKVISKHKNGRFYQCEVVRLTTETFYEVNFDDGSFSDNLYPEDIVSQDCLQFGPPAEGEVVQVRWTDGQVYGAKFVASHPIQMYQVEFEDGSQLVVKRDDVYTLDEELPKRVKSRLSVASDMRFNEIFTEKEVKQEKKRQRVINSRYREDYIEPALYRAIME
G9a inh: qHTS Assay for Inhibitors of Histone Lysine Methyltransferase G9a. G9a H3K9 monomethylation, AlphaScreen, 2 h. Potency, µM (top dose mostly 102 µM), inactives show at the highest dose activity, negative = inhibition, hits mostly inhibitors. hit rate 8.8% among 350,000. Histone-lysine N-methyltransferase EHMT2 (Homo sapiens), Q96KQ7; further: on the % scale 0 is the no-effect control and ±100 the full control effect; nearly all actives have a fitted effect of over 75% in size
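Compounds were preincubated with 20 nM G9a for 15 min, after which biotinylated H3K9 peptide (500 nM) and SAM (20 uM) started a 2 h room-temperature reaction. Monomethylated product was quantified by antibody-based AlphaScreen chemiluminescence.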
L3MBTL1 inh: qHTS Assay for the Inhibitors of L3MBTL1; Potency, µM (doses to about 57.1 µM), inactives show top-dose activity, negative = inhibition, most hits filed as inhibitors; hit rate 0.66% among 230,000; AlphaScreen L3MBTL1–H3K9me1 peptide binding; further: on the % scale 0 is the no-effect control and ±100 the full control effect; nearly all actives have a fitted effect of over 60% in size
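L3MBTL1 50 nM + b-AHA-H3(1-15)K9me1 75 nM, 30 min RT; compound added, 30 min RT; streptavidin donor/Ni-chelate acceptor beads 10 ug/mL each final, 30 min RT dark; AlphaScreen read.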
Active calls of the source: *; ? = inconclusive; · = no result given; [ ] = another dose, or the depositor's remark. A selection: hits, their analogues and other compounds. The true share with any hit is near 11%. The call rests on the fitted dose curve; in most records, active means well fitted inhibition curve with a large enough effect; inconclusive means small, poorly fitted or top-dose-only effect; inactive means no such curve, though single readings can be large or run the other way. Potency means the concentration at half of the fitted maximal effect.

SMILES	HP1b chromo inh	BAZ2B block	JMJD2A Tudor inh	G9a inh	L3MBTL1 inh
Cc1ccc(S(=O)(=O)c2nc(-c3ccccc3F)oc2N2CCCCC2)cc1	-17%	?	-22%	?	·
COC(=O)C1=C[C@@H](C(=O)OC)[C@@H]2C3=C(C(=O)[C@@]2(C)NC(=O)c2ccccc2)[C@H](C)[C@@H]2C(=O)N(c4ccccc4)C(=O)[C@@H]2[C@@H]3C1	27%	·	-22%	·	·
O=C(Cn1nnc(-c2ccccc2)n1)N/N=C/c1cccc([N+](=O)[O-])c1	28%	-4%	-15%	4%	-5%
C=CCn1c(C)cc(-c2csc(NC(=O)C3=COCCO3)n2)c1C	-9%	-34%	-23%	45µM*	-6%
CCN=c1scc(-c2ccc3c(c2)NC(=O)CO3)n1N=C1CCCC1	?	50µM*	?	?	-10%
Cc1ccc(S(=O)(=O)NCc2n[nH]c(=S)n2C)cc1	23%	6%	7.9µM*	32µM*	6%
CS(=O)(=O)Nc1cccc(-c2nc(NCc3ccccc3)c3ccccc3n2)c1	·	·	·	3%[0.501 µM]	·
CSc1ncc(C(=O)N2CCN(c3ccc(Cl)cc3)CC2)c(C)n1	10%	23%	-16%	1%[59 µM]	·
O=S(=O)(c1ccc(Cl)c(NC(=S)N/N=C/c2ccc(O)cc2)c1)N1CCOCC1	-23%	-38%	?	1.4µM*	-16%
CCOC(=O)C1=C(C)Nc2ncnn2C1c1ccc(N(C)C)cc1 (stereo unspecified)	0%	-11%	?	?	-8%
Cc1ccc(C)c(/C(O)=C2/C(=O)C(=O)N(CCN3CCOCC3)C2c2ccc(C)o2)c1 (stereo unspecified)	35%	-13%	?	14µM*	1%
CCCc1nc(SCC(=O)NCc2ccco2)c2c(=O)n(C)c(=O)n(C)c2n1	25%	1%	-24%	45µM*	1%
CCOc1ccc(-c2nc(=S)[nH][nH]2)cc1	-19%	-2%	7.1µM*	1.4µM*	1%
Cc1cccc(N=Nc2c(C)c(C#N)c(O)[nH]c2=O)c1	3%	-33%	-34%	50µM*	-5%
C=CCOc1c(Br)cc(/C=N/n2c(CC)n[nH]c2=S)cc1Br	16%	-3%	?	?	-2%
NCCCC[C@@H]1NC(=O)c2cc([N+](=O)[O-])cc(I)c2SC[C@@H](C(N)=O)NC(=O)[C@H](Cc2ccc(O)cc2)NC1=O	-4%	?	?	35µM*	-3%
Cc1ccc(N2C(=O)CSC23C(=O)N(CC(=O)NCc2ccccc2)c2ccccc23)cc1C (stereo unspecified)	7%	5%[57.1 µM]	-22%	-11%[59 µM]	·
Cc1ccccc1CNC(=O)C(C)n1nc(C)n2c(cc3occc32)c1=O (stereo unspecified)	14%	-8%	-3%	-4%[59 µM]	·
O=C(Nc1ccccc1)Nc1cccc2ccccc12	13%	2%	-5%	·	7%
CCn1c(CC(=O)Nc2ccccc2OC)nnc1SCC(=O)Nc1ccccc1F	47%	-13%	-3%	2%	7%
Cc1ccc(NC(=S)NCc2ccc3c(c2)cc(C)n3C)c(C)c1	?	?	22µM*	-28%	-3%
Cc1ccc(NC(=O)c2cccc(C(F)(F)F)c2)cc1NC(=O)c1[nH]cnc1C(N)=O	31%	56µM*	?	3%[0.501 µM]	-10%
O=C(NCc1ccco1)c1ccc(COc2cccc3ccccc23)cc1	12%	2%	-8%	-7%	-5%
CC1=CSC2=NC(=O)/C(=C\c3cccn3-c3ccc([N+](=O)[O-])cc3)C(=N)N12	84%	10%	?	-19%	-7%
COc1ccc(CN2CCN(Cc3ccc(C(F)(F)F)cc3)CC2)c(OC)c1	?	25µM*	5.6µM*	40µM*	·
Cc1ccc(NCc2nnc(SCC(=O)NNC(=O)Cc3ccccc3)n2C)cc1	44%	-13%	4%	9%[12.7 µM]	·
O=c1[nH]nc(SCc2nc3ccccc3s2)n1C1CC1	23%	-6%	-16%	7.9µM*	21%
N=C1N(/N=C/c2ccccc2)C(=Nc2ccccc2)C(=S)N1c1ccccc1	30%	?	0%	10µM*	-2%

Compound activity deposited in PubChem by National Center for Advancing Translational Sciences (NCATS).
